# Data taken from ChEMBL document CHEMBL3988442, “University of Dundee, Small-Polar-MMV Screening Library” (2021).
# Hit rate of the full screen: of about 69,000 compounds, about 1,000 (1.4%) showed an effect of 50% or more. For the sample, strong results were picked, then their nearest neighbours and some compounds at random.
# Tested on: Leishmania donovani
# Experiment: Leishmania intramacrophage assay
# Assay type: functional, organism-based
# Design: scale not given: in the data most compounds retested in dose-response had high values
smiles,measurement,setting,value
CC(C)CCc1nc(CNCC2CN(C)CCO2)cs1 (centres undefined),Percent Effect,30 µM,42.41%
CCN1C(=O)C2(CCOCC2)c2cc(NC(=O)c3cc(C)n[nH]3)ccc21,Percent Effect,"30.3 µM, […]",7.521%
Cc1nonc1CC(=O)N1CCC2(CCCN(C3CCOCC3)C2=O)C1 (centres undefined),Percent Effect,"30.3 µM, […]",40.04%
O=C(c1c[nH]nn1)N1CCCC1C1CCCCC1 (centres undefined),Percent Effect,"30.3 µM, […]",34.69%
Cc1cc(C)n(C2CCN(S(=O)(=O)N3CCOCC3)CC2)n1,Percent Effect,"30.3 µM, […]",-18.5%
CN(C)C(CNC(=O)c1ccc(-n2cnnn2)cc1)c1ccccc1Cl (centres undefined),Percent Effect,"30.3 µM, […]",52.55%
CN(C)C(CNC(=O)c1cccc(-n2cnnn2)c1)c1ccccc1Cl (centres undefined),Percent Effect,"30 µM, 30.03 µM",-12.85%
O=C(NCC(O)c1ccccc1Cl)c1cccc(-n2cnnn2)c1 (centres undefined),Percent Effect,"30 µM, 30.03 µM",18.08%
Cc1ncc(CNCC(C)O)c2cc(C(=O)c3ccc(Br)cc3)oc12.Cl (centres undefined),Percent Effect,"30.3 µM, […]",46.85%
Cc1ncc(CNC(C)(C)CO)c2cc(C(=O)c3ccc(Br)cc3)oc12,Percent Effect,"30.3 µM, […]",44.76%
Cc1ncc(CNCCO)c2cc(C(=O)c3ccc(Br)cc3)oc12.Cl,Percent Effect,"30.3 µM, […]",52.55%
CCn1nc(C)c2ncnc(NCCn3cccn3)c21,Percent Effect,"30.3 µM, […]",-8.829%
N#Cc1ccc(N2CCC3(CC2)COCCN3Cc2cccnc2)cc1.O=C(O)C(F)(F)F,Percent Effect,"30.3 µM, […]",-0.3912%
CC1(C)CC(N2Cc3nc(N)ncc3C2=O)CC(C)(C)N1,Percent Effect,"30 µM, 30.03 µM",0.1811%
CNc1ncc2c(n1)CN(C1CCCC1)C2=O,Percent Effect,"30.3 µM, […]",-21.11%
CNc1ncc2c(n1)CN(C1CC(C)(C)NC(C)(C)C1)C2=O,Percent Effect,"30.3 µM, […]",57.04%
CCc1nsc(NC2CC(=O)N(C3CC3)C2)n1 (centres undefined),Percent Effect,"30.3 µM, […]",25.34%
Cc1ccc(-c2[nH]c3ccccc3c2C(=O)O)c(C)c1,Percent Effect,"30.3 µM, […]",12.49%
COCCN1CCC(CNC(=O)Nc2ccc(SC(F)(F)F)cc2)C1 (centres undefined),Percent Effect,"30.3 µM, […]",43.78%
COCCN1CCC(CNC(=O)Nc2ccc(F)c(Cl)c2)C1 (centres undefined),Percent Effect,"30.3 µM, […]",9.001%
COCCN1CCC(CNC(=O)Nc2ccc(-c3ccccc3)cc2)C1 (centres undefined),Percent Effect,"30.3 µM, […]",93.25%
Cc1cccc(CN2CCC3(CC(C(=O)NCC(C)C)=NO3)C2)c1 (centres undefined),Percent Effect,"30.3 µM, […]",14.53%
CN(Cc1ccc([S+](C)[O-])cc1)c1ccc(Br)cn1 (centres undefined),Percent Effect,"30.3 µM, […]",20.24%
CN(Cc1ccc([S+](C)[O-])cc1)c1ccc(C(F)(F)F)cn1 (centres undefined),Percent Effect,"30.3 µM, […]",54.49%
CN(Cc1ccccc1)c1ccc(C(F)(F)F)cn1,Percent Effect,"30.3 µM, […]",14.63%
Cn1ccnc1CN1CCCN(C(=O)CC(C2CC2)C2CC2)CC1,Percent Effect,30 µM,10.73%
Cn1nc(C(=O)NCc2ccccn2)c2c1CCS(=O)(=O)C2,Percent Effect,"30 µM, 30.03 µM",-1.622%
Cc1ncc(CNC(=O)c2nn(C)c3c2CS(=O)(=O)CC3)s1,Percent Effect,"30 µM, 30.03 µM",17.47%
Cn1nc(C(=O)NCc2cccs2)c2c1CCS(=O)(=O)C2,Percent Effect,"30.3 µM, […]",62.35%
